According to PubChem BioAssay AID1159580 (chemical genetic matrix, 2015):
Values joined by “and” are separate entries in the source; they are usually repeats but may differ in a detail not shown here. Identical values can stand only once. Hit rate of the full screen: of about 5,500 compounds, about 2,000 (36%) were called active. About 18% were inconclusive and are not listed. Rule as the data show it: active = normalized growth mostly below about 0.91 (no sharp cut-off); inconclusive = no clear call, values can overlap the other calls; inactive = mostly above about 0.92. Some of the results follow.

Test: chemical genetic growth profiling, strain panel (AID 1159580);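 also: tested at 20 µM; growth read once vehicle control cultures reached saturation at 30 °C; 1 = growth at the plate median or of vehicle wells; lower values mean less growth of the strain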
Conditions: S. cerevisiae deletion strains, growth OD

Measured: normalized growth

S=c1nc[nH]c2nc[nH]c12
inactive: locus YAL013W, strain DEP1, stronger effect = lower value 0.996 | locus YAL021C, strain ccr4, stronger effect = lower value 1.02 | locus YAL026C, strain drs2, stronger effect = lower value 0.991 | locus YAL030W, strain snc1, stronger effect = lower value 1.02 | locus YBL061C, strain skt5, stronger effect = lower value 1.02 | locus YBR009C, strain hhf1, stronger effect = lower value 0.997 | locus YBR021W, strain FUR4, stronger effect = lower value 0.997 | locus YBR023C, strain chs3, stronger effect = lower value 1.02 | locus YBR171W, strain sec66, stronger effect = lower value 0.976 | locus YBR229C, strain ROT2, stronger effect = lower value 1 | locus YBR231C, strain swc5, stronger effect = lower value 1.02 | locus YBR279W, strain paf1, stronger effect = lower value 1 | locus YCL011C, strain gbp2, stronger effect = lower value 0.972 | locus YCL016C, strain dcc1, stronger effect = lower value 1.01 | locus YCL029C, strain bik1, stronger effect = lower value 0.976 | locus YCL069W, strain vba3, stronger effect = lower value 0.964 | locus YCR088W, strain abp1, stronger effect = lower value 0.977 | locus YDL005C, strain med2, stronger effect = lower value 0.988 | locus YDL035C, strain GPR1, stronger effect = lower value 1 | locus YDL040C, strain nat1, stronger effect = lower value 1.02 | locus YDL074C, strain BRE1, stronger effect = lower value 1 | locus YDL101C, strain DUN1, stronger effect = lower value 0.996 | locus YDL134C, strain PPH21, stronger effect = lower value 1.01 | locus YDL185W, strain tfp1, stronger effect = lower value 0.964 | locus YDL192W, strain arf1, stronger effect = lower value 0.974 | locus YDR001C, strain nth1, stronger effect = lower value 0.972 | locus YDR069C, strain doa4, stronger effect = lower value 1.02 | locus YDR101C, strain arx1, stronger effect = lower value 1 | locus YDR137W, strain rgp1, stronger effect = lower value 1.02 | locus YDR150W, strain NUM1, stronger effect = lower value 0.999 | locus YDR159W, strain sac3, stronger effect = lower value 0.985 | locus YDR162C, strain NBP2, stronger effect = lower value 0.996 | locus YDR195W, strain ref2 0.992 | locus YDR297W, strain sur2, stronger effect = lower value 1.02 | locus YDR318W, strain mcm21, stronger effect = lower value 0.977 | locus YDR334W, strain swr1, stronger effect = lower value 1.05 | locus YDR335W, strain msn5, stronger effect = lower value 1.01 | locus YDR388W, stronger effect = lower value 0.999 | locus YDR392W, strain spt3, stronger effect = lower value 1.01 | locus YDR502C, strain sam2, stronger effect = lower value 0.991 | locus YEL003W, strain gim4, stronger effect = lower value 0.963 | locus YEL037C, strain rad23, stronger effect = lower value 0.977 | locus YEL061C, strain CIN8 (second series), stronger effect = lower value 0.992 | locus YEL061C, strain CIN8, stronger effect = lower value 0.991 | locus YER015W, strain faa2, stronger effect = lower value 1.01 | locus YER016W, strain bim1, stronger effect = lower value 1 | locus YER110C, stronger effect = lower value 0.969 | locus YER111C, strain swi4, stronger effect = lower value 0.966 | locus YER155C, strain BEM2 (second series), stronger effect = lower value 0.963 | locus YER155C, strain BEM2, stronger effect = lower value 0.99 | locus YER167W, strain BCK2, stronger effect = lower value 0.987 | locus YFR010W, strain ubp6, stronger effect = lower value 0.987 | locus YGL078C, strain dbp3, stronger effect = lower value 0.984 | locus YGL086W, strain mad1, stronger effect = lower value 1.01 | locus YGL167C, strain pmr1, stronger effect = lower value 1.01 | locus YGL173C, strain kem1, stronger effect = lower value 1 | locus YGL227W, strain vid30, stronger effect = lower value 0.975 | locus YGL240W, strain doc1, stronger effect = lower value 1.01 | locus YGL248W, strain PDE1, stronger effect = lower value 0.995 | locus YGL253W, strain hxk2, stronger effect = lower value 1.02 | locus YGR078C, strain PAC10, stronger effect = lower value 1 | locus YGR135W, strain pre9, stronger effect = lower value 0.941 | locus YGR252W, strain gcn5, stronger effect = lower value 0.979 | locus YHR013C, strain ard1, stronger effect = lower value 1.06 | locus YHR027C, strain rpn1, stronger effect = lower value 1.01 | locus YHR030C, strain SLT2, stronger effect = lower value 0.999 and 1.02 | locus YHR079C, strain IRE1 (second series), stronger effect = lower value 0.983 | locus YHR079C, strain IRE1, stronger effect = lower value 1 | locus YHR094C, strain hxt1, stronger effect = lower value 0.987 | locus YHR129C, strain ARP1, stronger effect = lower value 1 | locus YHR142W, strain chs7, stronger effect = lower value 0.999 | locus YHR200W, strain rpn10, stronger effect = lower value 0.98 | locus YIL066C, strain RNR3, stronger effect = lower value 1 | locus YIL073C, strain SPO22, stronger effect = lower value 0.934 | locus YIL125W, strain kgd1, stronger effect = lower value 0.994 | locus YIR030C, strain dcg1, stronger effect = lower value 0.974 | locus YJL092W, strain hpr5, stronger effect = lower value 0.986 | locus YJL095W, strain BCK1 (second series), stronger effect = lower value 1.01 | locus YJL095W, strain BCK1, stronger effect = lower value 0.983 and 1.02 | locus YJL115W, strain asf1, stronger effect = lower value 0.972 | locus YJL129C, strain trk1, stronger effect = lower value 0.97 | locus YJL134W, strain LCB3, stronger effect = lower value 0.984 | locus YJL154C, strain vps35, stronger effect = lower value 0.967 | locus YJL164C, strain tpk1, stronger effect = lower value 0.988 | locus YJL166W, strain qcr8, stronger effect = lower value 1.01 | locus YJL168C, strain set2, stronger effect = lower value 0.989 | locus YJL187C, strain SWE1 (second series), stronger effect = lower value 0.997 | locus YJR043C, strain POL32, stronger effect = lower value 1 | locus YJR066W, strain TOR1, stronger effect = lower value 0.975
